Inconclusive results are not listed. A call without a number means that no potency is given here. The source made the active and inactive calls. Calls come from the whole dose curve; as a rule, active = well fitted activation curve with a large enough effect in the repeat runs; inconclusive = weak or mixed curves; inactive = flat fitted curve, though single readings scatter.

The assay has as its target Nuclear receptor subfamily 1 group I member 2 (Homo sapiens) (UniProt O75469). The assay can be described thus: Human pregnane X receptor (PXR) activation by small molecules, qHTS assay (AID 1346985). Note: nearly all actives have a fitted effect of over 40% in size. The conditions noted are these: DPX-2 HepG2 CYP3A4-luciferase, 24 h; series mostly up to 38.3 µM. The gist of the method:
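DPX-2 cells (HepG2 co-transfected with a PXR response element and a CYP3A4-promoter luciferase construct) were seeded at 2,000 per well, rested 5 hr at 37C, then exposed to DMSO-dissolved compounds for 24 hr. Activation was read as luciferase luminescence.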
On the technique in general: qHTS replaces the single test concentration by a dilution series.
Regarding `CCN(CC)C(=O)/C(C#N)=C/c1cc(O)c(O)c([N+](=O)[O-])c1`, the Potency entry is “inactive”.

Consider `CCOC(=O)c1c(N)sc2c1CCN(Cc1ccccc1)C2`, for which the Potency entry is “inactive”.

As for `CC[C@@H](CO)NCCN[C@@H](CC)CO`, the Potency result is “inactive”.

Turning to `Cc1cn([C@H]2C[C@H](F)[C@@H](CO)O2)c(=O)[nH]c1=O`, the Potency entry was “inactive”.

In the case of `COc1cc(NC(C)CCCN)c2ncccc2c1` (centres undefined), the Potency entry is “inactive”.

Regarding `c1ccc2sc(SSc3nc4ccccc4s3)nc2c1`, the Potency result was “inactive”.

For `COc1cc(NCc2ccc3nc(N)nc(N)c3c2C)cc(OC)c1OC`, the Potency result is “inactive”.

As to `CC[C@H]1OC(=O)[C@H](C)[C@@H](O[C@H]2C[C@@](C)(OC)[C@@H](O)[C@H](C)O2)[C@H](C)[C@@H](O[C@@H]2O[C@H](C)C[C@H](N(C)C)[C@H]2O)[C@](C)(O)C[C@@H](C)CN(C)[C@H](C)[C@@H](O)[C@]1(C)O`, the Potency entry is “inactive”.

Take `O=c1[nH]c2cc(C(F)(F)F)c(N3CCOCC3)cc2n(CP(=O)(O)O)c1=O`: the Potency result was “inactive”.
